Screens: PubChem BioAssay, National Center for Advancing Translational Sciences (NCATS)
An excerpt weighted towards active compounds, which were near 5.4% of everything screened.
Vaccinia mCherry: qHTS for Stage-Specific Inhibitors of Vaccinia Orthopoxvirus: mCherry Reporter Primary qHTS | Vaccinia virus mCherry reporter infection, fluorescence | Potency, µM (doses to about 36.5 µM), for inactives: top-dose activity change, negative = inhibition, actives largely listed as inhibitors | 0.63% of 310,000 active | AID 720579, 2013; calls by dose curve; tested in A549 cells; further: nearly all actives have a fitted effect of over 35% in size
MARV entry inh: qHTS for inhibitors of binding or entry into cells for Marburg Virus; Marburg virus pseudotyped entry inhibition, cell reporter; Potency, µM (top dose mostly 37.8 µM), inactives show at the top dose activity change, negative = inhibition, usual class: inhibitors; 1.8% of 300,000 active; AID 540276, 2011; calls by dose curve; tested in HEK293 cells
LASV entry inh: qHTS for Inhibitors of binding or entry into cells for Lassa Virus; Potency, µM (top dose mostly 37.9 µM), for the others: at the top dose activity change, negative = inhibition, actives largely listed as inhibitors; 1.2% of 300,000 active; Lassa virus pseudotype entry inhibition, cell reporter; calls by dose curve; tested in HEK293 cells; further: nearly all actives have a fitted effect of over 50% in size
Vaccinia Venus: qHTS for Stage-Specific Inhibitors of Vaccinia Orthopoxvirus: Venus Reporter Primary qHTS; 0.46% of 330,000 active; Potency, µM (doses to about 36.5 µM), without a hit: top-dose activity change, negative = inhibition, usual class: inhibitors; Vaccinia virus Venus reporter expression, fluorescence; calls by dose curve; tested in A549 cells; further: nearly all actives have a fitted effect of over 30% in size
Sm TGR block: qHTS Assay for the Inhibitors of Schistosoma Mansoni Peroxiredoxins | Potency, µM (highest dose often 114 µM), inactives show top-dose activity change, negative = inhibition, hits mostly inhibitors | 3% of 360,000 active | purified TGR, DTNB reduction, TNB absorbance 405 nm | Schistosoma mansoni thioredoxin glutathione reductase (TGR), Q962Y6; active means well fitted inhibition curve with a large enough effect; inconclusive means small, poorly fitted or top-dose-only effect; inactive means no such curve, though single readings can be large or run the other way; further: nearly all actives have a fitted effect of over 60% in size
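Kinetic colorimetric format: TGR-catalysed, NADPH-driven DTNB reduction monitored via TNB absorbance. Enzyme dispensed at 20 nM; compound exposure 15 min at room temperature before reaction start.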
FMDV antiviral: High Throughput Screening for Foot and Mouth Disease Virus Antivirals. FMDV antiviral cell-based qHTS. 1.2% of 410,000 active. Potency, µM (titrated, usually from 57.9 µM), for the others: at the highest dose activity change, negative = inhibition, most hits filed as inhibitors; calls by dose curve; tested in HEK293T cells; further: read-out not given here; nearly all actives have a fitted effect of over 45% in size
Active calls of the source: *; i = inactive; ? = inconclusive; . = no result given; [ ] = remark or other dose. On the % scale 0 is the no-effect control and ±100 the full control effect; potency means the concentration at half of the fitted maximal effect.

SMILES	Vaccinia mCherry	MARV entry inh	LASV entry inh	Vaccinia Venus	Sm TGR block	FMDV antiviral
N#Cc1ccc(-c2ccc(OCC(O)Cn3nnc4ccccc43)cc2)cc1 (centres undefined)	?	?	1%	-25%	5%	28µM*
O=C1Nc2ccccc2/C1=C\C(=O)c1ccccc1	.	.	.	.	?	32µM*
CCCCn1c(O)c(C(CC)=NCc2cc(OC)cc(OC)c2)c(=O)[nH]c1=O	.	-2%	?	.	?	?
CN(Cc1ccccc1)C(=O)c1ccc(NC(=O)Cc2ccc(NC(=O)C3CCCN(C(=O)CCc4ccccc4)C3)cc2)cc1 (centres undefined)	10µM*	.	.	?	.	?
Cc1ccc(CNS(=O)(=O)c2cc(F)ccc2CN2C(=O)c3cccnc3C2=O)o1	-16%	15%[46.1 µM]	15%[46.1 µM]	-18%	25µM*	2%
CCOc1cc(/C=C2/C(=O)ON=C2C)ccc1OCc1ccccc1	i	14%[46.1 µM]	0%[46.1 µM]	-11%	50µM*	-25%
Cc1nc2c(C(=O)NCCC(C)C)cnn2c(C)c1Cc1c(F)cccc1Cl	-19%	.	21%[46.1 µM]	-16%	20%	-17%
O=C(NCc1ccco1)c1ccc(-c2ccccc2Cl)o1	i	-11%[46.1 µM]	?	-2%	25µM*	28%
Cc1cc2oc(=O)cc(CN3CCCCC3)c2cc1C	.	.	.	.	-10%	-4%
C=CCN1C(=O)NC(=O)/C(=C\c2ccc(-c3ccccc3[N+](=O)[O-])o2)C1=O	-9%	-14%[46.1 µM]	5%	-14%	?	?
Cc1c(C2(c3c(C)n(C)n(-c4ccccc4)c3=O)C(=O)Nc3ccc(F)cc32)c(=O)n(-c2ccccc2)n1C	.	-8%	6%	-20%	-12%	-17%
CCC(=O)N1CCc2cc(Br)cc(S(=O)(=O)CCC(=O)N3CCN(c4ccccc4F)CC3)c21	-4%	-4%[46.1 µM]	5%[46.1 µM]	-13%	-13%	16%
CN(c1ccccc1)S(=O)(=O)c1cc(C(=O)NCc2ccco2)ccc1Cl	i	.	.	-28%	.	-2%
COc1ccccc1N(CC(O)Cn1c2ccccc2c2ccccc21)S(=O)(=O)c1ccccc1 (centres undefined)	-16%	?	26µM*	-5%	7%	-19%
O=[N+]([O-])c1cc(Br)cc(C=Nc2ccc3c(c2)OCO3)c1O	.	.	.	.	18µM*	-25%
COc1ccccc1CNC(=O)CCn1c(=O)c2ccccc2n(CC(=O)Nc2ccc(C)cc2)c1=O	-9%	?	-18%[46.1 µM]	-6%	-1%	0%
Cc1ccc(-c2nn(-c3ccc(F)cc3)cc2C(=O)NCC2CCCO2)cc1 (centres undefined)	-8%	-33%	-19%	-25%	50µM*	16%
CSc1nnc(N2C(=O)C(O)=C(C(=O)c3ccco3)C2c2ccccc2)s1 (centres undefined)	.	.	.	.	?	0%
C=CCOc1cccc(C2C(C(=O)c3ccc(C)o3)=C(O)C(=O)N2Cc2ccncc2)c1 (centres undefined)	i	-3%	28%	-10%	?	40%
COc1ccc(-c2cccc(NS(=O)(=O)c3cc([N+](=O)[O-])ccc3Cl)c2)nn1	i	-14%[46.1 µM]	11%	-8%	-14%	-3%
Cc1ccc(-c2onc(C)c2C)cc1S(=O)(=O)Nc1ccc(Cl)cn1	i	.	14%[46.1 µM]	-10%	5%	61%
O=C(Nc1ccccc1)Oc1ccc[nH]c1=O	.	.	.	.	50µM*	12%
O=C(C1=C(O)CCCC1)N1CCOCC1	.	20%[46.1 µM]	.	.	.	.
COc1ccc2[nH]c(C(=O)N/N=C/c3ccc(OC)c(O)c3)cc2c1	11µM*	?	5.6µM*	-27%	4%	7%
